# Assay results as given in the OligoGym collection.
# Molecular target: FXN
# Assay: pooled miR-30 sensor sort-seq; sequence = guide strand
# Details: shRNA
# Also: reference of the scale not given here.
row,Sequence,sensor-assay potency score (higher = more potent)
1,TAGGTGGTCTCATCTAGAGAGC,-1.48
2,TTTCATAGGTGGTCTCATCTAG,-0.00192
3,TTTTTGACATTCCAAATCTGGT,-1.15
4,ATCAAATAGACACTCTGCTTTT,-1.04
5,TTGGTTTTTAAGGCTTTAGTGA,-0.944
6,TAAGGCTTTAGTGAGCTCTGCG,0.283
7,TGGTCTCATCTAGAGAGCCTGG,-1.32
8,TTTGACATTCCAAATCTGGTTG,-0.256
9,TTGACAGTTAAGACACCACTCC,-0.462

# Molecular target: FXR1
# Assay: as above
# Details: shRNA
row,Sequence,sensor-assay potency score (higher = more potent)
1,TTGAGCACAGAACTGATGGAGG,-0.647
2,TAAGCATCAACTTCGTACGAAT,-0.962
3,TGTCTCGATCATCTTCTCCTGC,0.196
4,TTGCTCTTGAATATACCTCTAC,-0.669
5,TTTCTTGAATAACTTTGCCATT,-1.55
6,TATTAATCTTTTCTTCTCCTGG,-0.0994
7,TTATTTTCAAAAACAACTGTAA,-0.406
8,TTCATTTCTGGACATAAGCATC,-1.34
9,TATACCTCTACTTCATCTCCTT,0.473
10,TATTTTATAACACAGTAGGTGT,-0.648
11,TTCAATCACATCTTTTGCCATT,-1.45

# Molecular target: FYTTD1
# Assay: as above
# Details: shRNA
row,Sequence,sensor-assay potency score (higher = more potent)
1,TTCTCTTTGCTACTACATCGTC,-0.513
2,TTTAATTTATTTCCACTCCTGG,-0.341
3,TAGCTGGCTAGGTCTCTTGAGA,-1.72
4,TGCTACTACATCGTCTAGCAGT,-0.935
5,TATTCTTGTCACTTAGAGGTGG,0.0654
6,TTATTTTTTCTGCTTAGCTGGC,-0.29
7,TAGTCTTGGAAAATTCTGCTTC,0.266
8,TAGGTCTCTTGAGAACTGCTAC,-0.309
9,TTAAAAATGAAGGTACAGCAGT,-0.441
10,TTCTGTATTCAACTGGGCCTGC,-0.211
11,TTGTATGTGAGAGTGGCTCTTT,-0.0403
12,TACTACATCGTCTAGCAGTTGT,0.276

# Molecular target: FZD1
# Assay: as above
# Details: shRNA
row,Sequence,sensor-assay potency score (higher = more potent)
1,TACAGCACGCTGAAGACGCCAA,-0.38
2,TTGCTGGTCCAGAACTCTGGAA,-1.24
3,TACTTAATCATGAAGACCGTGA,-0.126
4,TGTCATTACACACCACTCGGTC,-0.427
5,TAGAACTTCCTCCAGGAGTTGA,-0.794
6,TTTCACTAGAGGGTAGAACTGG,-0.532
7,TTCACTAGAGGGTAGAACTGGT,0.461
8,ATGAAGACCGTGAAGTCCGGGC,-0.0414
